According to PubChem BioAssay AID2235 (The Scripps Research Institute Molecular Screening Center, 2010):
The campaign covered roughly 320,000 compounds. About 2,800 (0.88%) were called active.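 The calls were made as follows: active = inhibition above the mean inhibition of all tested compounds plus 3 SD, computed separately for each screening campaign (cut at about 15% in these data); inactive = the rest.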 Only a selection was taken, and actives are over-represented in it overall.

Each compound was assayed against Serine/threonine-protein phosphatase PP1-alpha catalytic subunit (Homo sapiens) (UniProt P62136) (assay: inhibition of human PP1 catalytic subunit – biochemical, fluorescence, OMFP substrate, single point, counter-screen for PP5 inhibitor project, primary screen (AID 2235)). Details: purified PP1alpha, at 6.7 µM, active compounds read high.
Sequence of Serine/threonine-protein phosphatase PP1-alpha catalytic subunit (Homo sapiens) (P62136 whole entry, looked up): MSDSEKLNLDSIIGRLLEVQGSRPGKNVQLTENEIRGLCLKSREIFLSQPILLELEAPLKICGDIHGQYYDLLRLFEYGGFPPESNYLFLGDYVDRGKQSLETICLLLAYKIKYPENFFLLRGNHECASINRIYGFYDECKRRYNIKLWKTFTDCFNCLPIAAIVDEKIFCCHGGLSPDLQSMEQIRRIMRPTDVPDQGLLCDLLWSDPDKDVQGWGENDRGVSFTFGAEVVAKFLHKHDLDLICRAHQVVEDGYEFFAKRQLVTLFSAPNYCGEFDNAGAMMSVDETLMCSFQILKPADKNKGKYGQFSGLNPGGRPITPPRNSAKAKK
In the case of `CCCCN(CC)C(=O)c1ccccc1Oc1ccccc1`, the inhibition is reported as -1.38% (inactive). `COc1cc(-c2nn3c(-c4cccc(C)c4)nnc3s2)cc(OC)c1OC` was tested, and the inhibition was 7.7% (inactive). With `O=C(CN1CCc2ccccc21)NC(c1ccccc1)c1ccccc1` the inhibition was 17.5% (active). `CCCc1ccc(OCC(=O)NNC(=S)NC(=O)c2ccco2)cc1` was tested, and the inhibition was 18.6% (active). For `O=C(c1ccco1)N1CCN(C(=S)Nc2cc(F)cc(F)c2)CC1`, the inhibition was -1.12% (inactive). In the case of `CSc1ccc(/C=N\NC(=O)CC(=O)NC(C)C)cc1`, the inhibition is reported as -3.41% (inactive). In the case of `CCCCn1c(SCC(=O)N2CCC(C(=O)OCC)CC2)nc2cc(S(N)(=O)=O)ccc21`, the inhibition is reported as -5.51% (inactive). `O=C(Cc1cccc2ccccc12)NNC(=O)Nc1ccc(Cl)cc1` was tested, and the inhibition was -1.41% (inactive). In the case of `Oc1ccccc1C1=NN(c2ccccc2)C(c2ccccc2)C1` (configuration not stated), the inhibition is reported as 0.4% (inactive). In the case of `O=C(CN1C(=O)NC(Cc2ccccc2)(Cc2ccccc2)C1=O)NCC1CCCCC1`, the inhibition is reported as -3.39% (inactive). `N=c1c2c(-c3ccccc3)c(-c3ccccc3)n(Cc3ccccc3)c2ncn1CCCO` was tested, and the inhibition was 7.81% (inactive). In the case of `Cn1c(=N)n(CC(O)c2cccs2)c2ccccc21` (configuration not stated), the inhibition is reported as 2.31% (inactive). `Oc1c(Cl)cc(Cl)c(Cl)c1Cc1c(O)c(Cl)cc(Cl)c1Cl` was tested, and the inhibition was 21% (active). For `CCOc1cc(N2CCOCC2)c(OCC)cc1NC(=O)COc1cccc2cccnc12`, the inhibition was 2.8% (inactive). For `CN1C(=O)/C(=C/c2ccc(C(=O)NC3CCCC3)cc2)Oc2ccccc21`, the inhibition was 1.1% (inactive). For `O=C(Nc1nnc(CCOCCOCCc2nnc(NC(=O)c3ccco3)s2)s1)c1ccco1`, the inhibition was -2.12% (inactive). For `Cc1cc(Nc2ccccc2)n(CCC#N)n1`, the inhibition was -2.37% (inactive). With `O=C(/C=C/c1ccc(F)cc1)NC(=S)NNC(=O)c1cccnc1` the inhibition was 24.8% (active). In the case of `Cc1ccc(NC(=O)COc2ccc(/C=C3/NC(=O)NC3=O)cc2)cc1`, the inhibition is reported as 19.3% (active). For `Cc1ccc(C)c2[nH]c(=O)c(CN(Cc3cccnc3)C(=S)NCc3ccco3)cc12`, the inhibition was 1.73% (inactive). `Cc1ccc(S(=O)(=O)N2[C@@H](c3ccccc3F)C(C(=O)O)=CC[C@H]2c2ccc(Cl)cc2)cc1` was tested, and the inhibition was 4.64% (inactive). In the case of `Cc1cc(C)nc(N/N=C/c2c(CO)cnc(C)c2O)n1`, the inhibition is reported as 1.96% (inactive). For `Cc1ccc(S(=O)(=O)CCC(=O)OCc2ccccc2)cc1`, the inhibition was -6.27% (inactive). `CCCCOc1ccc(-c2nnc(-c3ccco3)o2)cc1` was tested, and the inhibition was 3.14% (inactive). `O=C1c2cccc(OCC(=O)N3N=C(c4cccs4)CC3c3ccc(F)cc3)c2CCN1Cc1ccccc1` (configuration not stated) was tested, and the inhibition was 21% (active). In the case of `COc1ccc(N2CCN(S(=O)(=O)c3ccc4c(c3)NC(=O)C(C)C(=O)N4)CC2)cc1` (configuration not stated), the inhibition is reported as -1.74% (inactive). For `COc1ccc(-c2nc3c(s2)CCc2onc(-c4ccc(Br)cc4)c2-3)cc1`, the inhibition was -1.07% (inactive). For `CC(Sc1nnnn1C)C(=O)NC(=O)NC1CCCCC1` (configuration not stated), the inhibition was 10.8% (inactive). With `Cc1ccc(OCCC(=O)OCC(=O)N2c3ccccc3NC(=O)C2(C)C)cc1` the inhibition was 0.61% (inactive). For `Cc1ccccc1S(=O)(=O)N1[C@@H](c2cccc(Cl)c2)C(C(=O)O)=CC[C@H]1c1ccc(Cl)cc1`, the inhibition was 20.5% (active). In the case of `Cc1nc(NC(=O)C2CCCCC2)sc1C`, the inhibition is reported as -0.06% (inactive). `CCC(C)(C)NC(=O)C(c1ccc(O)cc1)N(C(=O)Cn1nnc2ccccc21)c1ccc(NC(C)=O)cc1` (configuration not stated) was tested, and the inhibition was 4.46% (inactive). In the case of `CC1(C)O[C@@H]2[C@H](O1)[C@@H](COS(=O)(=O)O)O[C@H]2n1ccc(=O)[nH]c1=O`, the inhibition is reported as 1.54% (inactive). In the case of `COCCCNC(=O)C1CC(=O)N(c2ccc(C)cc2)C1` (configuration not stated), the inhibition is reported as 73.3% (active). In the case of `COC(=O)N1CN(C(=O)OC)CN(C(=O)OC)C1`, the inhibition is reported as -3.93% (inactive). For `CC(=O)Nc1cccc(C(=O)OCC(=O)Nc2nnc(-c3ccccc3)o2)c1`, the inhibition was 0.85% (inactive). With `Cc1ccc(-c2nn(-c3ccccc3)cc2C(=O)NC2CCC(O)CC2)cc1` (configuration not stated) the inhibition was -2.02% (inactive). For `O=C(Nc1ccc(S(=O)(=O)Nc2nccs2)cc1)c1cc(=O)[nH]c2ccccc12`, the inhibition was 0.73% (inactive). In the case of `Cc1nc2ccccc2c(=O)n1NC(=O)c1ccc(Cl)c([N+](=O)[O-])c1`, the inhibition is reported as 2.24% (inactive). `CC1=C(C(N)=O)C(c2ccc(Br)cc2)n2ncnc2N1` (configuration not stated) was tested, and the inhibition was 1.51% (inactive). For `Cc1ccc(N2NC(=O)/C(=C/C=C/c3ccco3)C2=O)cc1C`, the inhibition was 1.04% (inactive). `CCN(CC)c1ccc(NC(=O)CN2C(=O)NC3(CCc4ccccc43)C2=O)cc1` (configuration not stated) was tested, and the inhibition was 3.2% (inactive). In the case of `COc1ccc(/C=C/C(=O)OCC(=O)NCc2cccs2)cc1OC`, the inhibition is reported as -2.5% (inactive). With `Fc1ccc(/C=N/n2c(COc3ccccc3)n[nH]c2=S)cc1` the inhibition was 1.88% (inactive). For `Cc1noc(/C=C/c2ccco2)c1S(=O)(=O)N1CCC(C(=O)N2CCc3ccccc32)CC1`, the inhibition was 15.4% (active). In the case of `C#CCOCCOCCOCCNc1nc(N2CCN(C(=O)[C@H](C(C)C)n3cc(CCO)nn3)CC2)nc(N2CCN(C(=O)[C@H]([C@@H](C)CC)n3cc(CCCN=C(N)N)nn3)CC2)n1`, the inhibition is reported as 0.22% (inactive). `CCCCC(=O)Nc1ccc(C(=O)Nc2cc(C(F)(F)F)ccc2Cl)cc1` was tested, and the inhibition was 1.1% (inactive). In the case of `C/C(=N\c1nc2ccccc2n1C)c1cc(Cl)ccc1O`, the inhibition is reported as 22% (active). For `Cc1cc(-c2csc(N)n2)c(C)n1Cc1ccccc1`, the inhibition was 14.8% (inactive). `CCOc1ccc(NC(=O)NNC(=O)c2ccc(Cl)cc2Cl)cc1` was tested, and the inhibition was 3.13% (inactive). In the case of `CCn1c(SCC(=O)Nc2cc(C)ccc2C)nnc1-c1cnccn1`, the inhibition is reported as 20.4% (active). For `Cc1ccc2c(Cl)c(C(=O)Nc3nn[nH]n3)sc2c1`, the inhibition was 10.3% (inactive). For `Cc1ccc(C(=O)NNC(=O)c2cccs2)cc1`, the inhibition was 3.43% (inactive). With `Cc1cccc(COc2ccccc2/C=N/Nc2ccc([N+](=O)[O-])cc2)c1` the inhibition was 6.78% (inactive). `COc1ccc(/C=C2\SC(=O)N(CCC(=O)NC3CCS(=O)(=O)C3)C2=O)cc1` (configuration not stated) was tested, and the inhibition was -1.73% (inactive). `COc1ccc2nc(NC(=O)c3ccc(Br)s3)sc2c1` was tested, and the inhibition was 3.31% (inactive). With `O=C(CC1N=C2c3ccccc3N=C(SCc3ccccc3Cl)N2C1=O)NCc1ccco1` (configuration not stated) the inhibition was 1.15% (inactive). For `Cc1cc(C)c(S(=O)(=O)NCCCN2CCOCC2)cc1Br`, the inhibition was -3.53% (inactive). With `Cc1cc(Nc2ccc(Br)cc2F)n2ncnc2n1` the inhibition was -2.4% (inactive). With `CCOc1cc(/C=C2/N=C(c3ccc(C(C)(C)C)cc3)OC2=O)cc(Cl)c1OS(C)(=O)=O` the inhibition was 16% (active). With `Cc1ccc(C(=O)NNC(=O)c2cc3cc4ccccc4nc3s2)cc1` the inhibition was 15.8% (active). With `Cc1onc(-c2ccccc2Cl)c1C(=O)NCCn1ccc2ccccc21` the inhibition was 0.26% (inactive). In the case of `COc1ccc(CCNC(=O)COC(=O)c2ccc[nH]c2=O)cc1`, the inhibition is reported as -2.04% (inactive). With `Cc1cc(C)nc(-n2nc(C)cc2NC(=O)c2ccc(F)cc2F)n1` the inhibition was -0.61% (inactive). In the case of `Cc1cccnc1NC(=O)c1cccc(S(=O)(=O)N2CCN(c3ccc(F)cc3)CC2)c1`, the inhibition is reported as -3.22% (inactive). `CCOc1ccc(CNC(=O)C2CCCN(c3nnc(C)c4c(C)n(-c5ccccc5)nc34)C2)cc1` (configuration not stated) was tested, and the inhibition was 1.12% (inactive). In the case of `COC(=O)C1=C(O)/C(=C/c2ccc(OCC(=O)Nc3ccccc3)cc2)N=C1C`, the inhibition is reported as 1.71% (inactive). For `COc1cc(C(C)=O)ccc1OC(C)C(=O)Nc1ccc(S(=O)(=O)N2CCCC2)cc1` (configuration not stated), the inhibition was -2.63% (inactive). For `COCCN(CCOC)S(=O)(=O)c1ccc(C(=O)Nc2nc3c(s2)CCc2ccccc2-3)cc1`, the inhibition was 22.6% (active). In the case of `COc1ccc(Cn2nnc3c(=O)[nH]c(C4CCN(C(=O)c5ccccc5Cl)CC4)nc32)cc1`, the inhibition is reported as 1.01% (inactive). For `Cc1ccc(-c2cc(C(=O)N/N=C/C=C/c3ccco3)c3ccccc3n2)cc1C`, the inhibition was 20% (active). `Cc1cnc(C(=O)N2CCCC(C(=O)c3ccc(C(F)(F)F)cc3)C2)cn1` (configuration not stated) was tested, and the inhibition was -4.22% (inactive). In the case of `O=C(COC(=O)c1ccccc1Br)Nc1nnc(-c2ccccc2)o1`, the inhibition is reported as 13.9% (inactive). With `CC(NCc1ccccc1OC1CCCC1)c1ccccc1` (configuration not stated) the inhibition was -3.47% (inactive). For `COc1cccc(NC(=O)C/C(C)=N/NC(=O)C2CCCCC2)c1`, the inhibition was 4.45% (inactive). For `C1CC1Cc1noc(CN2CCN(CC3CC3)CC2)n1`, the inhibition was -4.45% (inactive). With `Cc1nnc(NC(=O)CCC(=O)N2CCC(C)CC2)s1` the inhibition was -0.54% (inactive). With `Cc1nc(Cl)cc(N/N=C/c2ccccc2)n1` the inhibition was -6.15% (inactive). `CCc1ccc(CNC(=O)C2CCN(c3nnc(C)c4c(C)n(-c5ccc(C)cc5)nc34)CC2)cc1` was tested, and the inhibition was 16.5% (active). For `O=C(Cn1cc(-c2nnnn2-c2ccc(Cl)cc2)c(=O)c2ccccc21)c1ccccc1`, the inhibition was 1.68% (inactive). `O=C1NN(c2ccccc2)C(=O)/C1=C/c1ccc(-c2cccc(C(=O)O)c2)o1` was tested, and the inhibition was 5.88% (inactive). In the case of `O=C(N/N=C/c1cc([N+](=O)[O-])ccc1O)/C(=C\c1cccs1)NC(=O)c1ccccc1`, the inhibition is reported as 19.9% (active). For `CCC(C)N(C(=O)CSc1nnnn1-c1ccccc1OC)C1CCS(=O)(=O)C1` (configuration not stated), the inhibition was -1.76% (inactive). For `Cc1ccc(CNC(=O)CCN2C(=O)[C@@H]3Cc4ccccc4CN3C2=O)cc1`, the inhibition was 3.38% (inactive). `CC(C)n1ncc2c(C(=O)NCc3ccccc3CN(C)C)cc(C3CC3)nc21` was tested, and the inhibition was 3.23% (inactive). With `NC(=O)c1ccsc1NC(=O)COC(=O)Cc1n[nH]c(=O)c2ccccc12` the inhibition was -0.46% (inactive). For `O=C(c1cc(C(=O)N2CCN(c3ccc(F)cc3)CC2)cc([N+](=O)[O-])c1)N1CCN(c2ccc(F)cc2)CC1`, the inhibition was 1.38% (inactive). `CCc1ccc(N(CC)c2ncnc3nc[nH]c23)cc1` was tested, and the inhibition was 2.16% (inactive). With `N#CC1=C(N)Oc2c(sc3ccccc23)C1c1ccco1` (configuration not stated) the inhibition was 15.7% (active). For `CC(C)Oc1ccc(CC(=O)NNC(=S)Nc2ccc(Br)cc2)cc1`, the inhibition was 6.13% (inactive). `O=C(NC(=S)NC1CCS(=O)(=O)C1)c1cccc([N+](=O)[O-])c1` (configuration not stated) was tested, and the inhibition was -0.09% (inactive). With `COc1ccc(/C=N/NC(=O)Nc2ccc3nsnc3c2)c(OC)c1` the inhibition was 15.8% (active).
